Assay outcomes (PubChem BioAssay)
FBPA coupling cs: counter-screen for Giardia aldolase inhibitors: coupling enzyme system. coupling enzyme system counterscreen, AmpLite Red fluorescence. activity change, negative = inhibition, % at 58.2 µM, hits read low. actives 0.67% (n = 290,000). AID 2472; in the data active means activity change below about -30%
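First, compound is pin-transferred into glyceraldehyde-3-phosphate coupling-enzyme reagent at 57.5 uM final and held 10 min at RT. Next, substrate, coupling system and AmpLite Red are added. After 20 min RT, fluorescence (525/598 nm) is read.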
Sfp PPTase inh: blocks B. subtilis Sfp PPTase activity; Q9F4F7; Biochemical Sfp PPTase activity, qHTS; Potency, µM, inactives show largest response in the series, negative = inhibition, hits mostly inhibitors; actives 3.5% (n = 310,000);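 further: the enzyme is Sfp with the accession as filed and its product quenches rhodamine fluorescence; potency means the concentration at half of the fitted maximal effect; 0% = enzyme reaction without inhibitor and -100% = no enzyme wells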
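Fluorescence-quenching assay: 15 nM Sfp-PPTase preincubated 15 min at room temperature with compound, then 5 uM rhodamine-CoA and 12.5 uM BHQ-2-labelled YbbR peptide added. Fluorescence (ex 525/em 598 nm) read at start and after 30 min; difference gives rate.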
Tau FP inhib: blocks human tau fibril formation measured by polarization. P10636. Potency, µM (highest dose often 57.7 µM), for inactives: at the top dose activity, negative = inhibition, usual class: inhibitors. AID 1468. actives 0.39% (n = 280,000). K18 P301L tau heparin fibrillization, Alexa594 FP, 6 h; further: potency means the concentration at half of the fitted maximal effect; nearly all actives have a fitted effect of over 55% in size
Target sequence (P10636 561-689 P618L limits assumed): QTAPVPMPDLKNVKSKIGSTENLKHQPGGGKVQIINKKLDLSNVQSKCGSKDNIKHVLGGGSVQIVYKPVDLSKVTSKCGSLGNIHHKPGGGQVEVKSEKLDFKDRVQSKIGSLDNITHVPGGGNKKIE
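FP of Alexa 594-tau after heparin (20 uM) induction. Substrate: human K18 P301L, 15 uM unlabeled, 0.24 uM labeled. Buffer 100 mM sodium acetate pH 7. 6 hr, 37 C.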
Tau fluor counter: counter-screen for tau fibril formation inhibitors. tau K18 P301L Alexa594 fluorescence, heparin fibrillization. Potency, µM (titrated, usually from 57.7 µM), without a hit: at the top dose activity change, negative = decrease. actives 0.93% (n = 280,000); further: potency means the concentration at half of the fitted maximal effect; nearly all actives have a fitted effect of over 55% in size
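Human K18 P301L tau (15 uM unlabeled plus 0.24 uM Alexa 594-labeled, final) in 100 mM sodium acetate pH 7 was mixed with compound and 20 uM heparin and incubated 6 hr at 37 C.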
Tau fibril ThT: blocks human tau fibril formation measured by thioflavin T. P10636. Potency, µM (top dose mostly 57.4 µM), inactives show at the top dose activity, negative = inhibition, hits mostly inhibitors. actives 2.1% (n = 270,000). recombinant tau K18 P301L (four-repeat tau fragment), heparin-induced fibrillization, ThT fluorescence; further: potency means the concentration at half of the fitted maximal effect; nearly all actives have a fitted effect of over 55% in size
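Recombinant human tau K18 fragment […] carrying P301L, 15 uM unlabeled plus 0.24 uM Alexa 594-labeled, was fibrillized with 20 uM heparin in 100 mM sodium acetate pH 7 for 6 hr at 37 C; 30 uM ThT fluorescence read after 1 hr.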
* = called active by the depositor; u = inconclusive; x = no result given; [ ] = dose if it differs, or a comment. The list is not random: actives were taken first. Their share in the collection is about 5.2%. Unless noted, the call rests on the fitted dose curve; in most records, active means well fitted curve in the direction sought with a large enough effect; inconclusive means small, poorly fitted or top-dose-only effect, or another doubt; inactive means no such curve, though single readings can be large; an effect the other way counts as inactive or inconclusive. Unless noted, on the % scale 0 is the no-effect control and ±100 the full control effect.

SMILES | FBPA coupling cs | Sfp PPTase inh | Tau FP inhib | Tau fluor counter | Tau fibril ThT
CCN1/C(=C2\C(=O)N(C)C(=S)N2c2ccccc2)C=Cc2ccccc21 | -3 | 89µM* | 5% | -20% | u
COc1cc(/C=C(/C(=O)c2cccs2)c2nc3ccccc3[nH]2)cc(OC)c1O | -5 | -22% | -2% | u | 14µM*
CC1CCCC2(C1)NC(=S)c1c(sc3c1CCCC3)N2 (centres undefined) | 3 | 6.3µM* | u | u | 18µM*
COc1ccccc1NC(=O)Cn1c(O)c(N=NC(=O)c2ccccc2O)c2ccccc21 | 0 | -56% | -12% | -29% | u
Cc1nn(CCCC(=O)NCc2ccccc2)c(=O)c2cc3sccc3n12 | x | x | 4% | 6% | 11%
O=C(Cn1c(=O)oc2ccccc21)NCc1ccccc1Cl | x | x | -1% | 4% | 3%
O=C(CCOc1ccccc1)N1CCN(c2ccc(O)cc2)CC1 | 2 | 50µM* | 6% | -15% | u
COC(=O)c1ccc(-c2nc3cc(Cl)c(N)cc3s2)cc1 | -32* | -3% | -4% | -27% | u
Cc1cc(-c2n[nH]c(=S)n2/N=C/c2cccc(O)c2)n[nH]1 | 1 | -23% | 5% | 6% | 4%
O=S1(=O)C=C(Sc2nc3ccccc3s2)c2ccccc21 | 1 | 50µM* | u | -14% | 10µM*
O=C(Cn1nc(-c2ccccc2)c2cnc3ccccc3c21)Nc1ccccc1 | x | x | -9% | -4% | 5%
CC(C)(C)OC(=O)[C@H](Cc1ccccc1)NC(=O)c1nc[nH]c1C(=O)N[C@@H](Cc1ccccc1)C(=O)OC(C)(C)C | -11 | 19% | u | -19% | -6%
CC1=CC(=O)C(C(C)C)=C/C1=N/OS(=O)(=O)c1ccccc1 | -73* | -27% | u | u | 14µM*
CN=c1scc(-c2ccc(F)cc2)n1/N=C/c1ccc(O)c(O)c1 | -9 | 56µM* | -1% | 18µM*[quencher] | 10µM*
Cc1cc2cc(C(c3nnnn3Cc3ccco3)N3CCc4ccccc4C3)c(=O)[nH]c2cc1C (centres undefined) | -17 | 11µM* | u | -24% | 28µM*
COc1ccccc1S(=O)(=O)Cc1ccc(C(=O)NCc2ccc(Cl)cc2)o1 | x | x | -2% | -15% | -7%
COc1cccc(CNC(=O)C2CCCN(c3nnc(-n4c(C)ccc4C)s3)C2)c1OC (centres undefined) | x | x | -10% | -4% | -17%
Cc1ccc(Cn2c(CCNC(=O)C(C)C)nc3ccccc32)cc1 | x | x | -1% | -8% | 1%
Cc1ccc(N2CCN(C(=O)C3CCN(S(=O)(=O)c4ccc5c(c4)oc(=O)n5C)CC3)CC2C)cc1 (centres undefined) | x | x | 5% | -12% | -7%
CC(=O)Nc1ccc(S(=O)(=O)Nc2cccc(-c3ccc(N4CCC(C)CC4)nn3)c2)cc1 | x | x | u | u | 6%
C=CCc1cccc(/C=N/NC(=O)CNc2ccccc2)c1O | -1 | 6% | u | u | 4%
O=[N+]([O-])c1ccc(C[n+]2cccc3ccccc32)cc1 | 1 | -3% | 4% | 9% | -2%
Cc1cc2c([nH]c3ccccc32)c2c1OC(C)(C)C=C2 | -7 | 27% | 10% | 14µM*[quencher] | u
CC(C)(C)c1ccc(C(=O)N2CC(=O)Nc3ccc(F)cc3C2c2ccc(F)cc2)cc1 (centres undefined) | x | x | -4% | -19% | -19%
O=C(O)CCc1ccc(-c2ccc(Br)cc2)o1 | 11 | 18µM* | -2% | -6% | u
SMILES | FBPA coupling cs | Sfp PPTase inh | Tau FP inhib | Tau fluor counter | Tau fibril ThT
O=c1cc(O)c(-c2ccccc2Cl)c(Cl)[nH]1 | 0 | 89µM* | 0% | -8% | -7%
Nc1nn2c(-c3ccccc3)cc(=O)[nH]c2c1N=Nc1ccc(O)cc1 | -11 | u | 3% | 5% | 4%
CCOC(=O)CSc1nc2c(sc3ccc([N+](=O)[O-])cc32)c(=O)n1Cc1ccco1 | 4 | 3.5µM* | 18% | -20% | -16%
CCOc1ccc(-c2c(C)nn3c(C)c(C(=O)NC(C)c4ccccc4)cnc23)cc1OCC (centres undefined) | x | x | u | -20% | u
O=c1nc2ccccc2c2n1CC(CN1CCN(c3ccccc3)CC1)N2 (centres undefined) | x | 24% | -5% | -9% | -7%
Cc1ccc(-n2cc3c(c2-c2ccccc2Br)c(=O)n(C)c(=O)n3C)cc1N | x | x | 3% | -21% | u
CCOc1ccc2c(c1)[nH]c(=S)n2C | 0 | 18µM* | -9% | -12% | -19%
CCN1C=C(Cc2cccs2)C2=C(C1)C(c1cccs1)C(C#N)=C(N)O2 (centres undefined) | -3 | -7% | -9% | -23% | 22µM*
CCCOc1ccc(-c2nonc2NC(=O)c2ccco2)cc1OCCC | x | x | -5% | -17% | 12%
C=CCNC(=O)c1sc(=S)n(-c2ccc(C(=O)OCC)cc2)c1N | -8 | 20µM* | -9% | -14% | -14%
COCCCn1c(N)c(-c2nc3ccccc3n2C)c2nc3ccccc3nc21 | -4 | 3% | u | 16µM*[quencher] | 18µM*
Cc1ccc(NC(=O)N2CCN(c3nnc(C)c4c(C)n(-c5ccccc5)nc34)CC2)c(Cl)c1 | x | x | -4% | -1% | -10%
O=C(N/N=C/c1cc2c(cc1[N+](=O)[O-])OCO2)c1cccnc1 | -3 | -16% | x | x | x
CN1CCN(CCCNC(=O)c2cnn(-c3ccccc3)c2-n2cccc2)CC1 | x | x | -6% | -6% | u
Cc1ncc(C[n+]2csc(CCOP(=O)(O)O)c2C)c(N)n1 | x | 14% | x | x | x
Cc1cc(/C=C2/C(=O)NN(c3ccccc3)C2=O)c(C)n1-c1cccc(O)c1 | 1 | -19% | 10% | u | 13µM*
COc1ccc2[nH]c3c(N4CC(C)OC(C)C4)ncnc3c2c1 (centres undefined) | -2 | 5% | 9% | -14% | -25%
CC(C)(C)OC(=O)NCCCCC1=CC2=CC(=O)C(C)(OC(=O)C3CCCC3)C(=O)C2=CO1 (centres undefined) | 5 | -10% | -2% | -3% | 0%
Cc1ccc(C2=C/C(=C/c3cccnc3)C(=O)O2)c(C)c1 | -35* | 50µM* | u | -11% | u
Cc1c(C(=O)Nc2cccc(F)c2)oc2c1-c1nn(Cc3c(F)cccc3Cl)cc1CC2 | x | x | -8% | -4% | 0%
O=C(Cn1c(=O)n(-c2ccccc2)c(=O)c2ccc(C(=O)NCc3ccc4c(c3)OCO4)cc21)Nc1ccc(Br)cc1F | x | x | u | -1% | 17%
CCN(CC)c1ccc(C(=S)NC2CCCCC2)cc1 | 0 | 32µM* | 9% | u | u
CCN(CC)c1ccc(NC(=O)COC(=O)/C=C/c2nc3ccccc3s2)cc1 | 2 | -10% | 7% | u | u
O=C(CCN1C(=O)/C(=C/c2ccccc2Cl)SC1=S)NNC(=O)c1ccccc1O | 4 | 50µM* | x | x | x
